The record followed here is PubChem BioAssay (NCI).

Compounds without any hit were thinned out: in the full panel of roughly 83,000, 20% have a hit.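 Plates (96-well) were seeded with cells, treated with compound at one concentration, and incubated for 48 hours before percent growth was determined.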 Values without a mark were called inactive. Activity calls are given as the source filed them. How the source made its calls: active means growth percent below 10; inactive means the rest.

Some test systems named below: SK-MEL-2 melanoma; EKVX NSCLC; SN12C renal; UO-31 renal; TK-10 renal; ACHN renal; A498 renal; CCRF-CEM leukemia; MOLT-4 leukemia; SR leukemia; RPMI-8226 leukemia; OVCAR-8 ovarian; OVCAR-5 ovarian; OVCAR-4 ovarian; SK-OV-3 ovarian; IGROV1 ovarian; OVCAR-3 ovarian; HS 578T breast; NCI/ADR-RES ovarian.
What all share (assay): NCI-60 one-dose screen, 48 h (100 = growth as untreated, 0 = no growth, -100 = all killed)
Settings in all cases: 10 µM

`COc1cc(-c2nn(-c3cccc(NC(=O)CCNc4ccc(N5CCOCC5)cc4)c3)cc2-c2ccncc2)ccc1Cl`: the growth with SK-MEL-2 melanoma was 10.3%; in the assay with EKVX NSCLC it was 39.4%; in the assay on SN12C renal, 27.6%; in the assay with UO-31 renal, 27.3%; in the assay with TK-10 renal, 24.7%; in the assay with ACHN renal it was 15.8%. Moreover, the growth in the assay on A498 renal is 18.3%; in the assay on CCRF-CEM leukemia, 10.9%; in the assay with MOLT-4 leukemia, 3.1% (active); in the assay on SR leukemia, 5.07% (active); in the assay with RPMI-8226 leukemia, 15.5%; in the assay with OVCAR-8 ovarian it was 7.74% (active). In addition, the growth with OVCAR-5 ovarian is 49%; in the assay with OVCAR-4 ovarian, 26%; in the assay with SK-OV-3 ovarian it was 34.7%; with IGROV1 ovarian it was 27.3%; with OVCAR-3 ovarian, 14.1%; in the assay on HS 578T breast, 29.7%. For the same molecule, the growth in the assay with NCI/ADR-RES ovarian is 36%.

On to `CC(=O)Oc1cc(OC(C)=O)c2ccccc2c1OC(C)=O`, for which the growth with SK-MEL-2 melanoma is 90.5%; in the assay on EKVX NSCLC it was 97.5%; with SN12C renal, 87.4%; in the assay on UO-31 renal it was 62.6%; in the assay on TK-10 renal it was 150%; with ACHN renal it was 84.9%. Moreover, the growth in the assay on A498 renal was 95.2%; in the assay on MOLT-4 leukemia, 69.5%; in the assay with SR leukemia it was 69.4%; in the assay with RPMI-8226 leukemia, 72.5%; in the assay on OVCAR-8 ovarian, 81.9%; in the assay with OVCAR-5 ovarian, 115%. Besides, the growth was 86% in the assay on OVCAR-4 ovarian; 76.8% in the assay on SK-OV-3 ovarian; 63.1% in the assay on IGROV1 ovarian; 84.1% with OVCAR-3 ovarian; 83% in the assay with HS 578T breast; 88.9% in the assay on NCI/ADR-RES ovarian.

With `CCN(CC)CCOc1cccc2c1C(=O)c1cccc(OCCN(CC)CC)c1C2=O`, the growth was 32.1% with SK-MEL-2 melanoma; 53.6% with EKVX NSCLC; 27.5% in the assay on SN12C renal; 41% in the assay with UO-31 renal; 47.4% with TK-10 renal; 17.7% in the assay on ACHN renal. The growth in the assay on A498 renal is 63%; with CCRF-CEM leukemia, 22.3%; in the assay on MOLT-4 leukemia, 8.32% (active); with SR leukemia it was 10.3%; with RPMI-8226 leukemia, 11%; with OVCAR-8 ovarian it was 25.7%. For the same molecule, the growth with OVCAR-5 ovarian is 55.5%; in the assay with OVCAR-4 ovarian, 45.9%; in the assay with SK-OV-3 ovarian, 33.8%; in the assay with IGROV1 ovarian, 33.9%; in the assay on OVCAR-3 ovarian, 47%; with HS 578T breast, 78.9%. Further, the growth in the assay with NCI/ADR-RES ovarian is 86.5%.

Take `S=C(SSC(=S)N(c1ccccc1)c1ccccc1)N(c1ccccc1)c1ccccc1`: the growth in the assay on SK-MEL-2 melanoma is 95.1%; with EKVX NSCLC, 118%; in the assay with SN12C renal, 94.5%; with UO-31 renal it was 97.1%; in the assay on TK-10 renal, 95.3%; in the assay on ACHN renal, 114%. Moreover, the growth with A498 renal is 114%; in the assay on CCRF-CEM leukemia, 87.9%; with MOLT-4 leukemia it was 93.9%; in the assay on SR leukemia it was 92.6%; with RPMI-8226 leukemia, 97.1%; in the assay with OVCAR-8 ovarian, 89.8%. In addition, the growth in the assay with OVCAR-5 ovarian was 111%; with OVCAR-4 ovarian, 113%; in the assay with SK-OV-3 ovarian, 100%; in the assay on OVCAR-3 ovarian it was 102%; in the assay with HS 578T breast, 108%; with NCI/ADR-RES ovarian, 105%.

Consider `COc1ccc(-c2nnc(SCC(=O)Nc3ccc(C(=O)/C=C/c4ccccc4)cc3)n2-c2ccccc2)cc1OC`, for which the growth in the assay with SK-MEL-2 melanoma is 100%; in the assay on EKVX NSCLC, 120%; in the assay on SN12C renal, 84.9%; with UO-31 renal, 69.2%; with TK-10 renal, 93.1%; in the assay on ACHN renal, 98.9%. Also, the growth with A498 renal is 82.5%; in the assay with MOLT-4 leukemia, 59.7%; in the assay with SR leukemia it was 57.5%; in the assay with RPMI-8226 leukemia it was 23.4%; in the assay on OVCAR-8 ovarian, 51.3%; in the assay on OVCAR-5 ovarian it was 104%. Further, the growth with OVCAR-4 ovarian is 62.5%; in the assay on SK-OV-3 ovarian, 101%; in the assay on OVCAR-3 ovarian, 88.8%; in the assay on HS 578T breast, 83.1%; in the assay on NCI/ADR-RES ovarian, 88.3%.

Consider `O=C(/C=C/C=C/c1c(C2CC2)nc2ccccc2c1-c1ccc(F)cc1)c1cccs1`, for which the growth in the assay on SK-MEL-2 melanoma was -76.5% (active); in the assay on EKVX NSCLC it was 49.3%; with SN12C renal it was 38.1%; with UO-31 renal, -43.8% (active); in the assay with TK-10 renal it was 22.4%; in the assay with ACHN renal, -42.6% (active). In addition, the growth with A498 renal was -21.7% (active); with MOLT-4 leukemia, 8.46% (active); with SR leukemia, -6.7% (active); in the assay on RPMI-8226 leukemia, -26.6% (active); in the assay with OVCAR-8 ovarian, 18.1%; with OVCAR-5 ovarian, 1.66% (active). The growth with OVCAR-4 ovarian was 24%; in the assay with SK-OV-3 ovarian it was 42.6%; with IGROV1 ovarian, 19.1%; in the assay on OVCAR-3 ovarian it was -2.17% (active); in the assay with HS 578T breast, 24.4%; with NCI/ADR-RES ovarian, 22.9%.

As to `Cc1ccc(NCCN(C)CC(C)O)c2c(=O)c3ccccc3sc12` (configuration not stated), the growth in the assay with SK-MEL-2 melanoma was 90.6%; in the assay on EKVX NSCLC, 86.4%; in the assay on SN12C renal it was 49.6%; in the assay with UO-31 renal, 41.5%; in the assay with TK-10 renal, 45%; in the assay with ACHN renal it was 29.5%. For the same molecule, the growth is 68.4% in the assay on A498 renal; 31.3% in the assay with CCRF-CEM leukemia; 2.58% (active) with MOLT-4 leukemia; 2.49% (active) in the assay on SR leukemia; 19% in the assay with RPMI-8226 leukemia; 33.9% in the assay with OVCAR-8 ovarian. In addition, the growth with OVCAR-5 ovarian is 61.8%; with OVCAR-4 ovarian it was 59.9%; in the assay on SK-OV-3 ovarian, 54.9%; in the assay with IGROV1 ovarian it was 38.4%; in the assay with OVCAR-3 ovarian it was 66.7%; with HS 578T breast, 55.2%. Besides, the growth with NCI/ADR-RES ovarian was 44.7%.

Regarding `C=CCSC(CC)(CC)C(=O)NC`, the growth in the assay on SK-MEL-2 melanoma was 109%; in the assay with EKVX NSCLC, 104%; in the assay on SN12C renal, 101%; in the assay with UO-31 renal, 94.4%; in the assay with TK-10 renal, 102%; with ACHN renal it was 107%. Further, the growth with A498 renal was 104%; in the assay with CCRF-CEM leukemia it was 101%; with MOLT-4 leukemia it was 93%; in the assay on SR leukemia, 99.3%; in the assay on RPMI-8226 leukemia it was 101%; with OVCAR-8 ovarian it was 105%. Moreover, the growth is 104% with OVCAR-5 ovarian; 109% in the assay with OVCAR-4 ovarian; 105% with SK-OV-3 ovarian; 113% with IGROV1 ovarian; 112% with OVCAR-3 ovarian; 106% with HS 578T breast. In addition, the growth in the assay on NCI/ADR-RES ovarian was 107%.
